Inconclusive results are not listed. Where a call stands in place of a potency, no number is given. A number with no mark means an inactive call. Calls of active or inactive are those of the source. Calls come from the whole dose curve; as a rule, active = well fitted curve in the direction sought with a large enough effect; inconclusive = small, poorly fitted or top-dose-only effect, or another doubt; inactive = no such curve, though single readings can be large; an effect the other way counts as inactive or inconclusive.
Assays:
[1] = BET inhibitor-based combinations targeting novel dependencies in MECOM-rearranged (r) AML: SET-2 cell line (AID 2202231); conditions: SET-2 AML cells viability, CellTiter-Glo luminescence, 48 h; viability: stronger effect = lower value, concentration not given here; note: nearly all actives have a fitted effect of over 35% in size; note: potency is the fitted concentration of half-maximal effect
Method in brief: (§1)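 Cells were plated at 500 per well and exposed to an 11-point dose series of each drug for 48 hr. Viability was measured by CellTiter-Glo luminescence, normalized to DMSO and empty-well controls, and summarized as AUC and per-cell-line Z-AUC.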

[2] = BET inhibitor-based combinations targeting novel dependencies in MECOM-rearranged (r) AML: MV-4-11 cell line (AID 2202233); conditions: MV-4-11 AML viability, CellTiter-Glo luminescence, 48 h; series mostly up to 46 µM; note: nearly all actives have a fitted effect of over 45% in size; note: potency is the fitted concentration of half-maximal effect
Method in brief: (§2)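 Activity is given as area under the curve and as Z-AUC, mean-centred within each cell line. It comes from 11-point dose curves normalized to DMSO and empty wells. CellTiter-Glo luminescence was read after 48 hr drug exposure of 500 cells/well.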

[3] = BET inhibitor-based combinations targeting novel dependencies in MECOM-rearranged (r) AML: HNT-34 cell line (AID 2202234); conditions: HNT-34 AML viability, CellTiter-Glo luminescence, 48 h; series mostly up to 46 µM; note: nearly all actives have a fitted effect of over 35% in size; note: potency is the fitted concentration of half-maximal effect
Method in brief: as §2

[4] = BET inhibitor-based combinations targeting novel dependencies in MECOM-rearranged (r) AML: UCSD-AML1 cell line (AID 2202235); conditions: UCSD-AML1 AML cells viability, CellTiter-Glo, 48 h; series mostly up to 46 µM; note: nearly all actives have a fitted effect of over 40% in size
Method in brief: as §2

[5] = BET inhibitor-based combinations targeting novel dependencies in MECOM-rearranged (r) AML: AML-191 cell line (AID 2202236; note: nearly all actives have a fitted effect of over 35% in size; note: potency is the fitted concentration of half-maximal effect); conditions: AML-191 viability, CellTiter-Glo luminescence, 48 h; series mostly up to 46 µM
Method in brief: as §1

[6] = BET inhibitor-based combinations targeting novel dependencies in MECOM-rearranged (r) AML: AML-194 cell line (AID 2202237; note: nearly all actives have a fitted effect of over 40% in size; note: potency is the fitted concentration of half-maximal effect); conditions: AML-194 (MECOM-r AML) viability, CellTiter-Glo, 48 h; series mostly up to 46 µM
Method in brief: as §1

[7] = BET inhibitor-based combinations targeting novel dependencies in MECOM-rearranged (r) AML: OCI-AML3 cell line (AID 2202232); conditions: CellTiter-Glo luminescence, 48 h; Potency: OCI-AML3 viability; series mostly up to 46 µM; note: nearly all actives have a fitted effect of over 35% in size; note: potency is the fitted concentration of half-maximal effect
Method in brief: as §1

SMILES | viability [1] [%] | Potency [2] | Potency [3] | Potency [4] | Potency [5] | Potency [6] | Potency [1] | Potency [7]
C[C@H]1[C@H](O)[C@@H](C)/C=C/C=C/CC/C=C/C=C/C=C/C=C/[C@H](O[C@@H]2O[C@H](C)[C@@H](O)[C@H](N)[C@@H]2O)C[C@@H]2O[C@](O)(C[C@@H](O)[C@H](O)CC[C@@H](O)C[C@@H](O)C[C@@H](O)CC(=O)O[C@H]1C)C[C@H](O)[C@H]2C(=O)O | 99 | inactive | inactive | inactive | inactive | inactive | – | –
CN1C(=O)[C@@H](NC(=O)[C@H](CCC(F)(F)F)[C@H](CCC(F)(F)F)C(N)=O)N=C(c2ccccc2)c2ccccc21 | 114 | – | inactive | – | – | – | – | –
CCCCCCC(C)(C)c1cc(O)c2c(c1)OC(C)(C)C1CC=C(CO)C[C@H]21 (some centres undefined) | – | 29.5 µM (active) | 14.8 µM (active) | – | 18.6 µM (active) | 23.5 µM (active) | 23.5 µM (active) | –
O=P1(NCCCl)OCCCN1CCCl (centres undefined) | 115 | inactive | inactive | – | inactive | inactive | – | –
COc1cc(C(=O)N2CC[C@@H](O)[C@@H](N)C2)cc2nc(-c3cc4ccccc4n3CC3CC3)n(C)c12 | 103 | – | inactive | inactive | inactive | inactive | – | –
O=C(O)C1=CCCN(CCOC(c2ccc(C(F)(F)F)cc2)c2ccc(C(F)(F)F)cc2)C1 | – | – | – | – | inactive | inactive | – | –
Cc1c(N)nc([C@H](CC(N)=O)NC[C@@H](N)C(N)=O)nc1C(=O)N[C@H](C(=O)N[C@@H](C)[C@H](O)[C@@H](C)C(=O)N[C@@H](C(=O)NCCc1nc(-c2nc(C(=O)NCCC[S+](C)C)cs2)cs1)[C@@H](C)O)C(O[C@H]1O[C@H](CO)[C@H](O)[C@@H](O)[C@H]1O[C@H]1O[C@H](CO)[C@@H](O)[C@H](OC(N)=O)[C@@H]1O)c1cnc[nH]1 (some centres undefined) | – | – | 8.11 µM (active) | inactive | inactive | inactive | – | inactive
COC12C(COC(N)=O)C3=C(C(=O)C(C)=C(N)C3=O)N1CC1C2N1C (centres undefined) | – | inactive | inactive | inactive | – | inactive | – | inactive
CN1C(=O)COc2c(C(=O)NC3CN4CCC3CC4)cc(Cl)cc21 (centres undefined) | – | inactive | inactive | – | inactive | – | – | inactive
CC(C)C[C@H](CN)CC(=O)O | – | – | inactive | inactive | inactive | inactive | – | inactive
Cn1c(/C=C/CO)c(CO)c2c1C(=O)C=C(N1CC1)C2=O | – | – | inactive | – | – | inactive | – | –
C=C(C)[C@@H]1CCC(C)=C[C@H]1c1c(O)cc(CCCCC)cc1O | – | 18.6 µM (active) | – | – | – | – | – | 20.9 µM (active)
C[C@]12CC[C@H]3[C@@H](CC[C@@]45O[C@@H]4C(O)=C(C#N)C[C@]35C)[C@@H]1CC[C@@H]2O | 112 | – | inactive | inactive | inactive | inactive | – | –
CC(C)[C@H]1C(=O)N[C@H](CO)Cc2c[nH]c3cccc(c23)N1C | – | – | 0.0512 µM (active) | – | – | – | – | –
C=C[C@H]1CN2CCC1C[C@@H]2[C@@H](O)c1ccnc2ccccc12 (some centres undefined) | – | 5.9 µM (active) | inactive | inactive | inactive | inactive | – | inactive
CC1(C)C(=O)N(c2ccc(C#N)c(C(F)(F)F)c2)C(=S)N1Cc1ccc(-c2cn[nH]n2)cc1 | – | – | – | inactive | – | 20.9 µM (active) | – | 11.8 µM (active)
CC(C)CC(N(C)C)C1(c2ccc(Cl)cc2)CCC1 (centres undefined) | – | – | inactive | – | – | inactive | – | –
C/C(O)=C(\C#N)C(=O)Nc1cc(Br)ccc1Br | – | inactive | inactive | – | inactive | inactive | – | inactive
CCOP(=O)(OCC)C(C)NC(=O)N(CCCl)N=O (centres undefined) | – | inactive | inactive | inactive | inactive | inactive | – | –
O=c1cccc2n1CC1CNC[C@H]2C1 | – | – | inactive | – | inactive | inactive | – | inactive
C[C@@H](C1CC[C@@]2(O)C3=CC(=O)[C@@H]4C[C@@H](O)[C@@H](O)C[C@]4(C)[C@H]3CC[C@]12C)[C@H](O)CCC(C)(C)O (some centres undefined) | – | inactive | inactive | inactive | inactive | inactive | – | –

From PubChem BioAssay (NCATS)
